Experimental findings from PubChem BioAssay (Tox21) are described below.

Records with an inconclusive call do not appear. The source made the active and inactive calls. Unless noted, calls come from the whole dose curve; as a rule, active = well fitted curve in the direction sought with a large enough effect in the repeat runs; inconclusive = weak or mixed curves; inactive = no such curve, though single readings can be large; an effect the other way counts as inactive or inconclusive.

A short description of assay [1]: qHTS assay for small molecule agonists of the p53 signaling pathway (AID 651631; calls by dose curve; note: nearly all actives have a fitted effect of over 15% in size). The gist of the method: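 HCT-116 p53RE-bla reporter line, 16 h compound treatment at 37 °C, then fluorescence after 2 h with B/G FRET substrate.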
Assay [2] can be described thus: qHTS assay for small molecules that induce genotoxicity in human embryonic kidney cells expressing luciferase-tagged ATAD5 (AID 651632). Note: nearly all actives have a fitted effect of over 15% in size. The procedure, abridged:
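Reporter cells (HEK293T) express luciferase-tagged ATAD5, a protein that accumulates after DNA damage. Treat 16 hr at 37C/5% CO2, add Amplite, wait 30 min at RT, and read luminescence.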

A short description of assay [3]: qHTS assay for small molecule agonists of the p53 signaling pathway - cell viability (AID 651633; calls by dose curve;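 note: p53RE-bla HCT reporter cells with a stable beta-lactamase p53 reporter; series mostly up to about 83 µM; nearly all actives have a fitted effect of over 30% in size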). The procedure, abridged: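 Viability counter-read: CellTiter-Glo luminescence (30 min, room temperature) in the same p53RE-bla plates. These plates had been exposed to compounds for 16 h at 37 C.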
Assay [4] is described as follows: qHTS assay for small molecules that induce genotoxicity in human embryonic kidney cells expressing luciferase-tagged ATAD5 - cell viability (AID 651634; calls by dose curve; note: nearly all actives have a fitted effect of over 25% in size). The gist of the method:
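Seeding of 2,000 HEK293T ATAD5-luciferase cells per well preceded pin-tool compound transfer. Plates sat 15.5 hr at 37C under 5% CO2, then fluorescence was read after 30 min with CellTiter-Fluor.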

The nature of assay [5]: qHTS assay for small molecule disruptors of the mitochondrial membrane potential (AID 720635). Note: potency is the fitted concentration of half-maximal effect. The procedure, abridged: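 Mitochondrial membrane potential tracked with Mito-MPS dye, red aggregates (ex 540/em 590 nm) against green monomers (ex 490/em 535 nm). Compound treatment 1 hr at 37C, dye 30 min in HepG2.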
(In general: In qHTS, concentration-response curves come from the screen itself.)

Assay [6] is described as follows: qHTS assay to test for compound auto fluorescence at 590 nm (red) in HepG2 cells (AID 720674). The gist of the method: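 1 hr compound incubation on HepG2 cells, 37 C, 5% CO2; plate read ex 540 nm / em 590 nm; intensities reported as Rose Bengal sodium equivalents.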
Assay [7] in a line: qHTS assay to test for compound auto fluorescence at 535 nm (green) in HepG2 cells (AID 720675).
The nature of assay [8]: qHTS assay to test for compound auto fluorescence at 590 nm (red) in HEK293 cells (AID 720679). The procedure, abridged:
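Each well held 2,000 HEK293 cells in medium containing 10% dialyzed FBS. Following 4-5 hr attachment at 37C, 23 nL test compound or DMSO was added; plates sat overnight, and red fluorescence (540/590nm) was recorded.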

Assay [9] is described as follows: qHTS assay to test for compound auto fluorescence at 460 nm (blue) in HEK293 cells (AID 720678). The procedure, abridged: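 Cells were seeded and left to adhere for 4-5 hr at 37C. Compounds were then pin-transferred. After an overnight incubation at 37C under 5% CO2, intrinsic fluorescence at 405/460 nm was measured and referenced to triamterene.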
The nature of assay [10]: qHTS assay for small molecule disruptors of the mitochondrial membrane potential - cell viability (AID 720634; calls by dose curve;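 note: human HepG2 liver cancer cells; series mostly up to about 83 µM; nearly all actives have a fitted effect of over 20% in size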). The gist of the method: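 Measuring cytotoxicity alongside mitochondrial potential, the screen quantified ATP by luminescence in HepG2 cells after 1 hr compound incubation and a 30 min room-temperature CellTiter-Glo step.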

As to `CO/N=C(\C(=O)N[C@@H]1C(=O)N2C(C(=O)O)=C(CSc3nc(C)c(CC(=O)O)s3)CS[C@H]12)c1csc(N)n1`, the Potency result in [1], in assay [2], in assay [3], in [4], in assay [5] and in [7] was “inactive” throughout. The compound was called inactive in assay [6] and in assay [8].
Regarding `CC/C(=C(/CC)c1ccc(OP(=O)(O)O)cc1)c1ccc(OP(=O)(O)O)cc1`, the Potency entry in assay [1], in assay [2], in assay [3], in assay [4], in assay [5] and in [7] was “inactive” throughout. For the same compound, the Potency entry in assay [9] was “inactive”. For the same compound, the compound was called inactive in assay [6] and in assay [8].
With `CCC(=O)OC(OP(=O)(CCCCc1ccccc1)CC(=O)N1C[C@H](C2CCCCC2)C[C@H]1C(=O)O)C(C)C` (stereo not given in full), the Potency result in [1], in assay [2], in assay [4], in assay [10], in assay [5] and in assay [7] was “inactive” throughout. The Potency entry in [9] is “inactive”. Further, in assay [8], the compound was called inactive.
As for `NCCCC(=O)O`, the Potency result in [1], in [3], in assay [4], in [10], in assay [5] and in assay [7] was “inactive” in each case. In assay [9], the Potency entry was “inactive”. In addition, the result in assay [6] and in [8] was inactive.
Regarding `CC(C)(S)C(=O)N[C@@H](CS)C(=O)O`, the Potency entry in assay [1], in assay [3], in assay [4], in [10], in assay [5] and in assay [9] was “inactive” each time. The call in [6] and in assay [8] was inactive.
In the case of `CN1C(C(=O)Nc2ccccn2)C(=O)c2sc(Cl)cc2S1(=O)=O` (stereo not given), the Potency entry in [1], in assay [3], in assay [4], in [10], in [7] and in assay [9] was “inactive” in each case. The Potency in [5] is 8.41 µM (active). For the same compound, the result in [6] and in assay [8] was inactive.
`CC/C=C\C/C=C\C/C=C\C/C=C\C/C=C\CCCC(=O)O`: the Potency entry in assay [1], in assay [3], in [4], in assay [10], in [5] and in [7] was “inactive” throughout. For the same compound, the Potency entry in assay [9] was “inactive”. Moreover, the compound was classed as inactive in [6] and in [8].
`C=C1[C@@H]2CC[C@@H](C2)C1(C)C`: the Potency entry in [1], in assay [3], in [4], in assay [10], in assay [5] and in [7] was “inactive” each time. Further, the compound was called inactive in assay [6] and in assay [8].
On to `CCc1cn([C@H]2C[C@H](O)[C@@H](CO)O2)c(=O)[nH]c1=O`, for which the Potency entry in assay [1], in [3], in assay [4], in assay [10], in assay [5] and in assay [7] was “inactive” each time. For the same compound, the compound was classed as inactive in assay [6] and in assay [8].
For `CCN(CC)C(=O)[C@]1(c2ccccc2)C[C@@H]1CN`, the Potency entry in [1], in [3], in assay [4], in [10], in assay [5] and in assay [7] was “inactive” each time. For the same compound, in [9], the Potency result is “inactive”. Moreover, the result in [6] and in assay [8] was inactive.
Regarding `CCCCCCCCCCCCCC(=O)OCC(COP(=O)([O-])OCC[N+](C)(C)C)OC(=O)CCCCCCCCCCCCC` (stereo not given), the Potency entry in assay [1], in assay [4], in assay [10], in assay [5], in [7] and in [9] was “inactive” throughout. Besides, the call in assay [6] and in [8] was inactive.
In the case of `CC(=O)Oc1cc(C(F)(F)F)ccc1C(=O)O`, the Potency entry in assay [1], in assay [3], in [4], in [10], in assay [5] and in assay [9] was “inactive” throughout. In addition, the compound was classed as inactive in assay [6] and in assay [8].
Consider `C=CC[N+]1([C@H]2C[C@H]3[C@@H]4CC[C@H]5C[C@H](O)[C@@H](N6CCOCC6)C[C@]5(C)[C@H]4CC[C@]3(C)[C@H]2OC(C)=O)CCCC1`, for which the Potency entry in assay [1], in assay [3], in [4], in [10], in [5] and in assay [7] was “inactive” in each case. Also, in [9], the Potency result is “inactive”. Also, the result in assay [6] and in assay [8] was inactive.
Regarding `CC1(C)S[C@@H]2[C@H](N3C(=O)C(c4ccccc4)NC3(C)C)C(=O)N2[C@H]1C(=O)O` (stereo not given in full), the Potency entry in [1], in assay [3], in [4], in assay [10], in assay [5] and in assay [7] was “inactive” in each case. Moreover, in [9], the Potency entry was “inactive”. Moreover, the call in assay [6] and in assay [8] was inactive.
In the case of `C[C@H](NCCc1ccc(O)cc1)[C@H](O)c1ccc(O)cc1`, the Potency result in assay [1], in assay [3], in assay [4], in assay [10], in assay [5] and in assay [7] was “inactive” throughout. Moreover, the Potency entry in assay [9] is “inactive”. Also, the compound was classed as inactive in [6] and in assay [8].
With `COc1ccc(/C=C/C(=O)Nc2ccccc2C(=O)O)cc1OC`, the Potency result in [1], in assay [4], in assay [10], in assay [7] and in assay [9] was “inactive” throughout. For the same compound, the result in assay [6] and in assay [8] was inactive.
As to `O=C(O)COc1ccccc1/C=N/NC(=O)c1ccncc1`, the Potency result in [1], in [3], in assay [4], in assay [10], in assay [5] and in assay [9] was “inactive” each time. Also, the outcome in assay [6] and in assay [8] was inactive.
For the compound `NC(=O)[C@@H]1C[C@]2(NC(=O)NC2=O)c2cc(F)ccc2O1`, the Potency entry in assay [1], in assay [3], in assay [4] and in assay [5] was “inactive” each time. The compound was classed as inactive in assay [6] and in assay [8].
For `O=C(O)/C=C/C(=O)Nc1ccc(S(=O)(=O)Nc2nccs2)cc1`, the Potency result in assay [1], in assay [3], in assay [4], in [10], in assay [5] and in [7] was “inactive” throughout. Also, the Potency result in assay [9] is “inactive”. Besides, the compound was classed as inactive in [6] and in assay [8].
For the compound `COc1ccc(/C=N/NC(=O)c2ccncc2)c(C(=O)O)c1OC`, the Potency result in assay [1], in assay [3], in assay [4], in assay [10], in assay [5] and in assay [7] was “inactive” throughout. Further, the Potency result in [9] was “inactive”. Besides, the compound was classed as inactive in [6] and in assay [8].
As to `NC(N)=NCC1COC2(CCCCC2)O1` (stereo not given), the Potency entry in [1], in [3], in [4], in assay [10], in assay [5] and in assay [7] was “inactive” each time. The compound was classed as inactive in [6] and in assay [8].
